Source: PubChem
Only some compounds are listed: those with a hit (about 1.2% of all), similar ones and a draw of the others.
RXFP1 agonist – qHTS Assay for Agonists of the Relaxin Receptor RXFP1 | HEK293T-RXFP1 cAMP TR-FRET, 30 min; response scale: percent of porcine relaxin response, buffer zero | Relaxin receptor 1 (Homo sapiens), Q9HBX9 | AID 2676, 2010 | Potency, µM (top dose mostly 57.5 µM), for inactives: at the top dose activation, hits mostly activators | 370,000 tested, 0.3% active; active = well fitted activation curve with a large enough effect; inconclusive = small, poorly fitted or top-dose-only effect; note: potency is the fitted concentration of half-maximal effect; % is set by controls: 0 for no effect and ±100 for the full control effect; nearly all actives have a fitted effect of over 60% in size
Target sequence (Q9HBX9 whole entry, looked up): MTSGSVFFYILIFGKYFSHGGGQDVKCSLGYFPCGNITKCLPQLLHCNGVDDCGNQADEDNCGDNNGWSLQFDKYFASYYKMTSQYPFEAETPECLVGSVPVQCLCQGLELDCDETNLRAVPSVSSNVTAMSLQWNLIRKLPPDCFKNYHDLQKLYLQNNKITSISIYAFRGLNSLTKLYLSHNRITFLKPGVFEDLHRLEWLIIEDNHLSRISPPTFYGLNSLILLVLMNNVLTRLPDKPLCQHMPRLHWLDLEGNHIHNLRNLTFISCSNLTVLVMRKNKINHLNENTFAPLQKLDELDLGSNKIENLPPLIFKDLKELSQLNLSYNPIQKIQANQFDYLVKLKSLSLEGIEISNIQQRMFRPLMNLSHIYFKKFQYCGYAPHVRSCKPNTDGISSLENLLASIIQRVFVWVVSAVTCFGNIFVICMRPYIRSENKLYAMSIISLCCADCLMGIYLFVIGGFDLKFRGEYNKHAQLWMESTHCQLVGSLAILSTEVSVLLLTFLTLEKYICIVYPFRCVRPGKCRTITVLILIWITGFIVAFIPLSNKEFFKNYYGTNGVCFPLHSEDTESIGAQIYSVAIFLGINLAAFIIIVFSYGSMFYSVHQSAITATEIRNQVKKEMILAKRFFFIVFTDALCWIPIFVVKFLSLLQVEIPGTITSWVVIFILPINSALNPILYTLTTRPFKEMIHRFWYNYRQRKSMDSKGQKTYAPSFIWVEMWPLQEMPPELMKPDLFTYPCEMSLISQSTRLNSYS
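HEK293T cells stably expressing RXFP1 were pretreated with the PDE4 inhibitor Ro 20174, exposed to compounds for 30 min at 37C, lysed, and cAMP was read by TR-FRET. Data normalized to buffer (basal) and 29 nM porcine relaxin (100%).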
gsp antagonist – qHTS for Antagonists of gsp, the Etiologic Mutation Responsible for Fibrous Dysplasia/McCune-Albright Syndrome: qHTS; gsp-mutant cells, cAMP HTRF, 30 min; Potency, µM (series often up to 76.9 µM), without a hit: at the top dose activity change, negative = inhibition, most hits filed as inhibitors; 340,000 tested, 0.4% active; calls by dose curve; cell line not stated here;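 note: intracellular cAMP measured with PDE inhibitor Ro 20-1724 present during compound exposure; potency is the fitted concentration of half-maximal effect; % is set by controls: 0 for no effect and ±100 for the full control effect; nearly all actives have a fitted effect of over 65% in size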
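G418-selected cells were plated in DMEM/10% FBS for 16-24 h at 37C, then treated with compounds plus the PDE inhibitor […] (300 uM solution added) for 30 min at 37C. Intracellular cAMP was measured by HTRF after 30 min lysis at room temperature.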
RXFP1 antag – qHTS Assay for Antagonists of the Relaxin Receptor RXFP1; HEK293-RXFP1, relaxin-stimulated cAMP HTRF, 30 min; active compounds read low; activity change, negative = inhibition, % at 57.5 µM; 350,000 tested, 0.59% active; AID 1259400, 2018;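 active = activity change of -60% or lower, but not beyond a set lower limit; inconclusive = change between -60% and -40%, or beyond the set limit; inactive = change above -40%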; note: % is set by controls: 0 for no effect and ±100 for the full control effect
pAkt inh – HTS Assay for Inhibitors of Akt Phophorylation: Primary Screen | AID 651550, 2012 | activity change, % for hits at 50 µM | Neuro2A IGF-stimulated pAkt S473 HTRF, 20 min; active compounds read low | 360,000 tested, 0.32% active; in the data active = activity change below about -80%; inconclusive = mostly about -51% to -80%; note: % is set by controls: 0 for no effect and ±100 for the full control effect
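Neuro2A cells (4,500/well, DMEM with 0.5% FBS) were treated with compound at a single 50 µM final concentration, stimulated with 6 nM IGF for 20 min at 37 °C, and lysed. Phospho-Akt Ser473 was read by HTRF as 665/615 ratio ×10^4.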
gsp ag – qHTS for Agonist of gsp, the Etiologic Mutation Responsible for Fibrous Dysplasia/McCune-Albright Syndrome: qHTS | 340,000 tested, 0.13% active | AID 624287, 2012 | Potency, µM (doses to about 76.9 µM), without a hit: top-dose activation (cAMP increase), hits mostly activators | gsp mutant cells, cAMP HTRF, 30 min; active = well fitted activation curve with a large enough effect; inconclusive = small, poorly fitted or top-dose-only effect, or another doubt; inactive = no such curve, though single readings can be large or run the other way; cell line not stated here;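 note: phosphodiesterase inhibitor Ro 20-1724 added with compounds to block cAMP breakdown; potency is the fitted concentration of half-maximal effect; nearly all actives have a fitted effect of over 60% in size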
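Cells stably selected in G418 were plated at 2000/well, grown 16-24 hr, then given compounds in DMSO with the PDE inhibitor […] (300 uM solution added) for 30 min at 37C; cAMP was read by HTRF.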
Starred values were filed as active, the others as inactive; i = inactive; ? = inconclusive; / = not tested or not shown; [ ] = another dose, or the depositor's remark.

SMILES	RXFP1 agonist	gsp antagonist	RXFP1 antag	pAkt inh	gsp ag
CCCCc1c(O)nc(SCC(=O)N2CCOCC2)n(-c2ccccc2OC)c1=O	-1%	7%	-14	i	?
CN(C)S(=O)(=O)c1ccc(Cl)c(C(=O)OCC(=O)NC(=O)NC2CCCC2)c1	2%	1µM*	-4	i	-10%
CCOc1cc(/C=C2\SC(=O)N(c3ccc(O)cc3)C2=O)ccc1O	-2%	32µM*	-18	i	10%
COc1cc(C(=O)NCCSc2c(C)[nH]c3ccccc23)cc(OC)c1OC	-1%	/	-21	/	/
CCC(=O)Nc1ccccc1C(=O)OCC(=O)c1cccc2ccccc12	5%	-22%	1	-118%*	-1%
S=c1nc(-c2ccccc2)[nH]c2ccccc12	?	9%	6	i	16µM*
CCc1ccc(NC(=O)CN2C(=O)C(c3ccc(C)cc3)=NC23CCCCC3)cc1	1%	/	-7	/	/
Cc1cccc(NC(=O)C2=C(O)c3ccccc3N(C)S2(=O)=O)c1	-2%	25µM*	18	i	18%
CC(=O)c1cn(CC(=O)Nc2ccccc2C)c2ccccc12	1%	6%	25	-111%*	5%
Cc1ccc(Cn2ccnc2SCC(=O)Nc2ccccc2C(F)(F)F)cc1	0%	/	-2	/	/
CCOC(=O)N1CCN(Cc2nc3cc(NC(=O)c4ccccc4Cl)ccc3n2C(C)C)CC1	-1%	/	-9	/	/
C/C(=N\NC(=O)c1ccc(F)cc1)c1cccc(NC(=O)c2cccc(F)c2)c1	0%	-2%	-6	i	?
Cc1ccc(C)c(N2CCN(C(=O)C3CCN(c4nc(C)cc(C)n4)CC3)CC2)c1	0%	35µM*	-1	/	-36%
COC(=O)C1=C(C)N(C)C(C)=C(C(=O)OC)C1c1ccc(Cl)cc1	0%	-4%	-16	i	12%
Cc1onc(-c2ccccc2)c1C(=O)Nc1cccc2nsnc12	?	21%	-4	-120%*	35µM*
CC(=O)Nc1cc(C(=O)NCc2ccc(F)cc2)ccc1Sc1ccc(C)cc1	3%	/	-20	/	/
Cc1nn2c(NCCOCCO)c3c(nc2c1-c1ccccc1)CCCC3	0%	-12%	-5	i	1%
CCCOc1ccc(CNC(=O)Cn2cc3c(n2)-c2c(oc(C(=O)N4CCOCC4)c2C)CC3)cc1	7%	/	3	/	/
COc1ccc(CCNC(=O)CCc2c(C)c3ccc(O)c(C)c3oc2=O)cc1	10%	/	-1	/	/
CN(c1cccc(NC(=O)c2ccc(Cl)c(S(=O)(=O)Nc3ccccc3)c2)c1)S(C)(=O)=O	0%	8.9µM*	-28	i	-12%
O=C(NC(NC(=S)Nc1c(Cl)cccc1Cl)C(Cl)(Cl)Cl)c1cccc([N+](=O)[O-])c1 (stereo unspecified)	-2%	35µM*	-38	i	-12%
O=c1c2cc(-c3ccccc3)sc2ncn1/N=C/c1ccco1	3%	-10%	-4	-106%*	8%
COC(=O)c1ccc2nc(NC(=O)C(C)(C)C)sc2c1	0%	-25%	-85*	i	-3%[15.4 µM]
CC(C)C[C@H](NC(=O)[C@H](CCc1ccccc1)NC(=O)CN1CCOCC1)C(=O)N[C@@H](Cc1ccccc1)C(=O)N[C@@H](CC(C)C)C(=O)[C@@]1(C)CO1	/	/	13	/	/
CCOc1ccc(Cn2nnc3c(=O)[nH]c(C4CCN(C(=O)c5ccccc5)CC4)nc32)cc1	0%	/	-16	/	/
CCN(CC)C(=O)CSc1nc2ccsc2c(=O)n1CCCC(=O)NCCc1ccc(S(N)(=O)=O)cc1	12%	-2%	7	i	?
Cc1ccc(OCCCC(=O)Nc2nncs2)cc1	1%	-1%	-12	i	-16%
O=C(c1cccc(C(F)(F)F)c1)N1CCc2c([nH]c3ccccc23)C1C(F)(F)F (stereo unspecified)	1%	13%	-92*	i	?
